This is an account of results in PubChem BioAssay (NCI).

Test [1] is described as follows: NCI Yeast Anticancer Drug Screen. Data for the rad50 strain (AID 155).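 Further: 0% = growth of vehicle-only cultures of the same strain.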 To be noted: S. cerevisiae rad50 strain growth inhibition, stronger effect = higher value. In outline: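 Compounds were tested on a yeast strain with an engineered DNA damage repair alteration; the reported value is growth inhibition normalised to vehicle treatment.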
The nature of test [2]: NCI Yeast Anticancer Drug Screen. Data for the mec2-1 strain (AID 157). Particulars: S. cerevisiae mec2-1 strain, stronger effect = higher value. In outline: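 Using mec2-1 yeast: add compound, measure growth, express inhibition versus vehicle-treated cultures.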
A short description of test [3]: NCI Yeast Anticancer Drug Screen. Data for the sgs1 mgt1 strain (AID 161).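 Further: 0% = growth of cultures given vehicle only.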 Particulars: S. cerevisiae sgs1 mgt1 strain, stronger effect = higher value. In outline: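 This yeast growth screen uses a strain with defined DNA-repair lesions; compound-treated growth is compared with vehicle-treated growth.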
A short description of test [4]: NCI Yeast Anticancer Drug Screen. Data for the cln2 rad14 strain (AID 165).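 Further: 0% = growth equal to vehicle treated cultures.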 Particulars: S. cerevisiae cln2 rad14 strain, stronger effect = higher value. In outline:
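Yeast strain cln2 rad14, bearing defects in cell cycle control and DNA repair, serves as the test system; values reflect growth inhibition compared with vehicle.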

Test [5] can be described thus: NCI Yeast Anticancer Drug Screen. Data for the bub3 strain (AID 167). Particulars: S. cerevisiae bub3 mutant strain, stronger effect = higher value. In outline:
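Growth of a checkpoint-deficient yeast mutant is measured after compound exposure. Values represent inhibition relative to vehicle.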

A short description of test [6]: NCI Yeast Anticancer Drug Screen. Data for the mlh1 rad18 strain (AID 175). Particulars: S. cerevisiae mlh1 rad18 strain growth inhibition, stronger effect = higher value. In outline: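 Steps: expose repair-defective yeast to compound; measure growth; express inhibition against vehicle-treated controls.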
Where [7] appears, read: at 5.0 µM (retest, dose inferred, filed as 0.5).
The mark [8] stands for this setting: at 50.0 µM (retest, dose inferred, filed as 5.0).

The panel holds about 79,000 compounds, 15% with a hit somewhere; the sample as a whole holds those more often. Values without a mark were called inactive. Calls of active or inactive are those of the source. No stated cut-off is given here; in the data, active means growth inhibition above about 70%; inactive means the rest.

`Nc1ccc2c(SCCSc3c4ccccc4nc4cc(N)ccc34)c3ccccc3nc2c1`: the growth inhibition was 25% in test [1] (setting [7]); 81% (active) in test [1] (setting [8]); 56% in test [1] (at 50.0 µM); 20% in test [2] (setting [7]); 62% in test [2] (setting [8]); 33% in test [2] (at 50.0 µM). Besides, the growth inhibition in test [3] (setting [7]) was 28%; in test [3] (setting [8]), 76% (active); in test [3] (at 50.0 µM), 52.6%; in test [4] (setting [7]), 6%; in test [4] (setting [8]), 28%; in test [4] (at 50.0 µM), -8.65%. Further, the growth inhibition in test [5] (setting [7]) is 1%; in test [5] (setting [8]), -14%; in test [5] (at 50.0 µM), -6.05%; in test [6] (setting [7]) it was 23%; in test [6] (setting [8]) it was 46%; in test [6] (at 50.0 µM), 29.9%.
`CCCCOP(=O)(OCCCC)C(NS(=O)(=O)c1ccccc1)(C(=O)OCC)C(F)(F)F` (stereo not given): the growth inhibition is 11% in test [1] (setting [7]); 42% in test [1] (setting [8]); 99% (active) in test [1] (at 50.0 µM); 7% in test [2] (setting [7]); 28% in test [2] (setting [8]); 99.1% (active) in test [2] (at 50.0 µM). Besides, the growth inhibition was 3% in test [3] (setting [7]); 48% in test [3] (setting [8]); 99% (active) in test [3] (at 50.0 µM); 16% in test [4] (setting [7]); 63% in test [4] (setting [8]); 99.2% (active) in test [4] (at 50.0 µM). Besides, the growth inhibition in test [5] (setting [7]) is 9%; in test [5] (setting [8]), 47%; in test [5] (at 50.0 µM), 99.2% (active); in test [6] (setting [7]), 26%; in test [6] (setting [8]), 79% (active); in test [6] (at 50.0 µM), 99% (active).
Consider `CSC(=S)NN=C1CCCCC1`, for which the growth inhibition is 59% in test [1] (setting [7]); 97% (active) in test [1] (setting [8]); 90.9% (active) in test [1] (at 50.0 µM); 47% in test [2] (setting [7]); 98% (active) in test [2] (setting [8]); 88.5% (active) in test [2] (at 50.0 µM). The growth inhibition in test [3] (setting [7]) is 49%; in test [3] (setting [8]), 97% (active); in test [3] (at 50.0 µM), 93.8% (active); in test [4] (setting [7]), 9%; in test [4] (setting [8]) it was 78% (active); in test [4] (at 50.0 µM), 58.6%. Moreover, the growth inhibition is 81% (active) in test [5] (setting [7]); 97% (active) in test [5] (setting [8]); 93.7% (active) in test [5] (at 50.0 µM); 55% in test [6] (setting [7]); 96% (active) in test [6] (setting [8]); 90.8% (active) in test [6] (at 50.0 µM).
As for `COc1ccc(C2SCC(=O)N2c2nncs2)cc1` (stereo not given), the growth inhibition in test [1] (setting [7]) is -1%; in test [1] (setting [8]) it was 5%; in test [1] (at 50.0 µM), 50.1%; in test [2] (setting [7]), -3%; in test [2] (setting [8]), 1%; in test [2] (at 50.0 µM), 3.55%. In addition, the growth inhibition in test [3] (setting [7]) is -1%; in test [3] (setting [8]), 3%; in test [3] (at 50.0 µM), 9.5%; in test [4] (setting [7]), 2%; in test [4] (setting [8]), 7%; in test [4] (at 50.0 µM), -8.95%. Moreover, the growth inhibition is 4% in test [5] (setting [7]); 12% in test [5] (setting [8]); 21.7% in test [5] (at 50.0 µM); 2% in test [6] (setting [7]); 5% in test [6] (setting [8]); 13.8% in test [6] (at 50.0 µM).
Turning to `O=c1cc(-c2ccccc2)[nH]c2ccc(N3CCCC3)cc12`, the growth inhibition was 17% in test [1] (setting [7]); 26% in test [1] (setting [8]); -26.8% in test [1] (at 50.0 µM); 7% in test [2] (setting [7]); 9% in test [2] (setting [8]); -4.35% in test [2] (at 50.0 µM). For the same molecule, the growth inhibition in test [3] (setting [7]) was 13%; in test [3] (setting [8]), 13%; in test [3] (at 50.0 µM), -29.9%; in test [4] (setting [7]), 0%; in test [4] (setting [8]) it was 7%; in test [4] (at 50.0 µM), 7.25%. The growth inhibition in test [5] (setting [7]) was 14%; in test [5] (setting [8]) it was 6%; in test [5] (at 50.0 µM), -8.65%; in test [6] (setting [7]), 11%; in test [6] (setting [8]) it was 5%; in test [6] (at 50.0 µM) it was 0.5%.
On to `NC(=O)/C(=N\NC(=O)c1cc2ccccc2cc1O)C1C(=O)N(c2ccccc2)N=C1N` (stereo not given), for which the growth inhibition was 15% in test [1] (setting [7]); 15% in test [1] (setting [8]); 71.5% (active) in test [1] (at 50.0 µM); 6% in test [2] (setting [7]); 6% in test [2] (setting [8]); 43.4% in test [2] (at 50.0 µM). Besides, the growth inhibition in test [3] (setting [7]) is 7%; in test [3] (setting [8]) it was 7%; in test [3] (at 50.0 µM), 20.7%; in test [4] (setting [7]) it was 16%; in test [4] (setting [8]), 16%; in test [4] (at 50.0 µM) it was 11.7%. In addition, the growth inhibition in test [5] (setting [7]) was 2%; in test [5] (setting [8]) it was 2%; in test [5] (at 50.0 µM), 50.1%; in test [6] (setting [7]), 25%; in test [6] (setting [8]), 25%; in test [6] (at 50.0 µM), 67.4%.
`O=Cc1cc(S(=O)(=O)c2ccc(O)c(C=O)c2)ccc1O`: the growth inhibition in test [1] (setting [7]) was 12%; in test [1] (setting [8]), 22%; in test [1] (at 50.0 µM) it was 98.7% (active); in test [2] (setting [7]) it was 32%; in test [2] (setting [8]) it was 38%; in test [2] (at 50.0 µM) it was 98.7% (active). Besides, the growth inhibition in test [3] (setting [7]) was 17%; in test [3] (setting [8]) it was 25%; in test [3] (at 50.0 µM), 98.8% (active); in test [4] (setting [7]) it was 23%; in test [4] (setting [8]), 25%; in test [4] (at 50.0 µM) it was 97.5% (active). The growth inhibition in test [5] (setting [7]) was 5%; in test [5] (setting [8]), 11%; in test [5] (at 50.0 µM) it was 99% (active); in test [6] (setting [7]), 26%; in test [6] (setting [8]), 22%; in test [6] (at 50.0 µM), 98.6% (active).
For the molecule `COC(=O)[C@H]1O[C@H]1c1ccncc1`, the growth inhibition is 0% in test [1] (setting [7]); -5% in test [1] (setting [8]); 18.2% in test [1] (at 50.0 µM); 3% in test [2] (setting [7]); -2% in test [2] (setting [8]); 1.65% in test [2] (at 50.0 µM). Also, the growth inhibition in test [3] (setting [7]) is 5%; in test [3] (setting [8]), -2%; in test [3] (at 50.0 µM), 18.2%; in test [4] (setting [7]), -1%; in test [4] (setting [8]) it was -17%; in test [4] (at 50.0 µM) it was 53.8%. The growth inhibition in test [5] (setting [7]) is 3%; in test [5] (setting [8]) it was -2%; in test [5] (at 50.0 µM), 6.2%; in test [6] (setting [7]), 0%; in test [6] (setting [8]), -13%; in test [6] (at 50.0 µM), 8.2%.
With `CC1(COc2ccccc2OCC2(C)CO2)CO1` (stereo not given), the growth inhibition in test [1] (setting [7]) is 5%; in test [1] (setting [8]), 4%; in test [1] (at 50.0 µM), 12.2%; in test [2] (setting [7]), 2%; in test [2] (setting [8]) it was 1%; in test [2] (at 50.0 µM), 1.15%. For the same molecule, the growth inhibition is 0% in test [3] (setting [7]); 10% in test [3] (setting [8]); 7.75% in test [3] (at 50.0 µM); 2% in test [4] (setting [7]); 4% in test [4] (setting [8]); 70.7% (active) in test [4] (at 50.0 µM). Further, the growth inhibition is -2% in test [5] (setting [7]); -3% in test [5] (setting [8]); 5.6% in test [5] (at 50.0 µM); 7% in test [6] (setting [7]); 36% in test [6] (setting [8]); 5.35% in test [6] (at 50.0 µM).
`CC(C)c1ccc(/C=C2\CSCC3=C2NC(=S)NC3c2ccc(C(C)C)cc2)cc1` (stereo not given): the growth inhibition is -6% in test [1] (setting [7]); 83% (active) in test [1] (setting [8]); 98.3% (active) in test [1] (at 50.0 µM); -17% in test [2] (setting [7]); 92% (active) in test [2] (setting [8]); 98.7% (active) in test [2] (at 50.0 µM). Further, the growth inhibition in test [3] (setting [7]) is -13%; in test [3] (setting [8]), 87% (active); in test [3] (at 50.0 µM), 98.9% (active); in test [4] (setting [7]), -3%; in test [4] (setting [8]), 83% (active); in test [4] (at 50.0 µM), 98.6% (active). For the same molecule, the growth inhibition in test [5] (setting [7]) was -13%; in test [5] (setting [8]), 95% (active); in test [5] (at 50.0 µM) it was 98.7% (active); in test [6] (setting [7]), -4%; in test [6] (setting [8]), 94% (active); in test [6] (at 50.0 µM) it was 98.4% (active).
